The nature of assay [1]: Quantitative High-Throughput drug screen in 47 multiple myeloma cell lines against the NCATS MIPE library collection: Delta47_JCRB cell viability assay (AID 1918925; also: nearly all actives have a fitted effect of over 45% in size). The gist of the method: (§1)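 CellTiter-Glo luminescence (ATP) after 48 h compound exposure, 37C/5% CO2; 500 cells/well; MIPE 4.0 approved/investigational drugs pinned in; DMSO = 100%, media only = 0% viability.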

A short description of assay [2]: Quantitative High-Throughput drug screen in 47 multiple myeloma cell lines against the NCATS MIPE library collection: EJM_DSMZ cell viability assay (AID 1918926; also: nearly all actives have a fitted effect of over 30% in size). The essentials:
as §1

Assay [3] in a line: Quantitative High-Throughput drug screen in 47 multiple myeloma cell lines against the NCATS MIPE library collection: Karpas620_DSMZ cell viability assay (AID 1918959). Also: nearly all actives have a fitted effect of over 30% in size. The essentials: as §1
The nature of assay [4]: Quantitative High-Throughput drug screen in 47 multiple myeloma cell lines against the NCATS MIPE library collection: KHM11_PLB cell viability assay (AID 1918962). Also: nearly all actives have a fitted effect of over 35% in size. The gist of the method: as §1
Assay [5] is described as follows: Quantitative High-Throughput drug screen in 47 multiple myeloma cell lines against the NCATS MIPE library collection: JIM3_ECACC cell viability assay (AID 1918963; also: nearly all actives have a fitted effect of over 35% in size). The essentials: as §1
A short description of assay [6]: Quantitative High-Throughput drug screen in 47 multiple myeloma cell lines against the NCATS MIPE library collection: JIM1_ECACC cell viability assay (AID 1918964). The essentials: as §1
The nature of assay [7]: Quantitative High-Throughput drug screen in 47 multiple myeloma cell lines against the NCATS MIPE library collection: JJN3_DSMZ cell viability assay (AID 1918966; also: nearly all actives have a fitted effect of over 50% in size). The essentials: as §1
A short description of assay [8]: Quantitative High-Throughput drug screen in 47 multiple myeloma cell lines against the NCATS MIPE library collection: H1112_PLB cell viability assay (AID 1918967; also: nearly all actives have a fitted effect of over 30% in size). The gist of the method:
as §1

Assay [9] in a line: Quantitative High-Throughput drug screen in 47 multiple myeloma cell lines against the NCATS MIPE library collection: Karpas25_ECACC cell viability assay (AID 1918968; also: nearly all actives have a fitted effect of over 35% in size). The gist of the method:
as §1

The nature of assay [10]: Quantitative High-Throughput drug screen in 47 multiple myeloma cell lines against the NCATS MIPE library collection: KMS21BM_JCRB cell viability assay (AID 1918974). The following applies: ATP luminescence, 48 h; viability: at 45.8 µM (top of the series) unless noted. The gist of the method: as §1
The nature of assay [11]: Quantitative High-Throughput drug screen in 47 multiple myeloma cell lines against the NCATS MIPE library collection: ARP1_JJKsccF8 cell viability assay (AID 1918928; also: nearly all actives have a fitted effect of over 40% in size). The essentials:
(§2)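 Luminescence from CellTiter-Glo, taken after 5 min at room temperature, reports cellular ATP as viability. Cells (500 per well) had been treated 48 h at 37 °C with MIPE 4.0 compounds, scaled between DMSO and medium-only controls.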

A short description of assay [12]: Quantitative High-Throughput drug screen in 47 multiple myeloma cell lines against the NCATS MIPE library collection: INA6_PLB cell viability assay (AID 1918965; also: nearly all actives have a fitted effect of over 55% in size). The gist of the method: (§3)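 Myeloma cells (500 per well) were exposed to MIPE 4.0 compounds by pin transfer and incubated 48 hours at 37C, 5% CO2. Viability was read as ATP by CellTiter-Glo luminescence, normalised to DMSO (100%) and media-only (0%) wells.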

A short description of assay [13]: Quantitative High-Throughput drug screen in 47 multiple myeloma cell lines against the NCATS MIPE library collection: KMS27_JCRB cell viability assay (AID 1918970). Also: nearly all actives have a fitted effect of over 30% in size. The gist of the method:
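Each line is seeded at 500 cells per well and treated with library compounds for 48 hours under 37 °C, 5% CO2. CellTiter-Glo is then added for 5 min at room temperature before median relative luminescence is recorded.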

Assay [14] can be described thus: Quantitative High-Throughput drug screen in 47 multiple myeloma cell lines against the NCATS MIPE library collection: KMS12BM_JCRB cell viability assay (AID 1918971). Also: nearly all actives have a fitted effect of over 35% in size. The gist of the method: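 Relative luminescence from CellTiter-Glo served as the viability signal, referenced to DMSO-treated (100%) and cell-free medium (0%) controls. Treatment lasted 48 hours at 37C with 500 cells per well.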

A short description of assay [15]: Quantitative High-Throughput drug screen in 47 multiple myeloma cell lines against the NCATS MIPE library collection: KMS12PE_JCRB cell viability assay (AID 1918972). Also: nearly all actives have a fitted effect of over 30% in size. The gist of the method: as §3
Assay [16] is described as follows: Quantitative High-Throughput drug screen in 47 multiple myeloma cell lines against the NCATS MIPE library collection: KMS20_JCRB cell viability assay (AID 1918973). Also: nearly all actives have a fitted effect of over 45% in size. The gist of the method:
as §1

Assay [17] in a line: Quantitative High-Throughput drug screen in 47 multiple myeloma cell lines against the NCATS MIPE library collection: ARD_JJKsccE7 cell viability assay (AID 1918929). The essentials: as §1
Assay [18] can be described thus: Quantitative High-Throughput drug screen in 47 multiple myeloma cell lines against the NCATS MIPE library collection: KMM1_JCRB cell viability assay (AID 1918960). Also: nearly all actives have a fitted effect of over 30% in size. The gist of the method: as §2
Assay [19] in a line: Quantitative High-Throughput drug screen in 47 multiple myeloma cell lines against the NCATS MIPE library collection: Karpas417_ECACC cell viability assay (AID 1918961). The note with it: Karpas417 myeloma viability, CellTiter-Glo ATP luminescence, 48 h; viability (% of DMSO): at 45.8 µM (top of the series). The gist of the method:
as §3
In general terms: Cellular ATP, detected with luciferase, serves as a proxy for viable cell number.

Assay [20] in a line: Quantitative High-Throughput drug screen in 47 multiple myeloma cell lines against the NCATS MIPE library collection: AMO1_DSMZ cell viability assay (AID 1918927; also: nearly all actives have a fitted effect of over 30% in size). The essentials: as §1

Inconclusive results are not listed. The source made the active and inactive calls. Calls follow the shape of the dose curve; as a rule, active = well fitted curve in the direction sought with a large enough effect; inconclusive = small, poorly fitted or top-dose-only effect, or another doubt; inactive = no such curve, though single readings can be large; an effect the other way counts as inactive or inconclusive.
Potency is read from the fitted curve at half-maximal effect.

Consider `CC[C@H](CO)Nc1nc(NCc2ccccc2)c2ncn(C(C)C)c2n1`, for which the Potency in assay [1] is 16.6 µM (active); in assay [2], 26.4 µM (active); in assay [4], 18.7 µM (active); in [5], 26.4 µM (active); in assay [6], 6.62 µM (active); in assay [7] it was 18.7 µM (active). Besides, the Potency in assay [8] was 18.7 µM (active); in assay [9], 20.9 µM (active); in [10], 4.18 µM (active). In addition, the Potency result in assay [3] is “inactive”.

As to `COC(=O)Nc1ccc(-c2nc(N3CCOCC3)c3cnn(C4CCN(Cc5cccnc5)CC4)c3n2)cc1`, the Potency in assay [1] is 0.0935 µM (active); in assay [2], 1.48 µM (active); in assay [11], 0.0743 µM (active); in assay [4], 0.059 µM (active); in assay [5], 1.18 µM (active); in assay [12], 0.0469 µM (active). For the same compound, the Potency in assay [7] is 0.743 µM (active); in [8] it was 26.4 µM (active); in [9], 0.118 µM (active); in assay [14], 1.05 µM (active); in [16], 0.001 µM (active). Besides, the Potency entry in assay [3], in assay [13] and in assay [15] was “inactive” each time.

For `O=C(O)CCCc1c[nH]c2ccccc12`, the Potency result in assay [1], in [2], in assay [17], in [3], in [18] and in assay [5] was “inactive” throughout. For the same compound, the Potency entry in assay [12], in assay [8], in assay [9], in assay [13] and in [15] was “inactive” each time.

Regarding `Cc1cc(N2CCOCC2)cc2[nH]c(-c3c(NC[C@@H](O)c4cccc(Cl)c4)cc[nH]c3=O)nc12`, the Potency was 0.0662 µM (active) in [1]; 0.235 µM (active) in [2]; 5.26 µM (active) in [11]; 0.418 µM (active) in assay [3]; 0.0526 µM (active) in [18]; 0.132 µM (active) in assay [5]. For the same compound, the Potency in [12] was 0.296 µM (active); in [7], 1.48 µM (active); in assay [8], 0.166 µM (active); in assay [9] it was 0.0833 µM (active); in assay [13] it was 0.332 µM (active); in assay [14] it was 16.6 µM (active). The Potency in assay [15] is 7.43 µM (active); in assay [16], 0.0935 µM (active).

On to `CCn1cc(-c2ccnc3[nH]c(-c4cccc(CN(C)C)c4)cc23)c(-c2ccc(NC(=O)N(C)C)cc2)n1`, for which the Potency in assay [1] is 3.32 µM (active); in assay [11], 5.9 µM (active); in [3], 20.9 µM (active); in [18] it was 3.32 µM (active); in [19], 1.87 µM (active); in assay [4] it was 3.32 µM (active). Moreover, the Potency is 5.26 µM (active) in assay [5]; 5.26 µM (active) in [6]; 16.6 µM (active) in assay [7]; 14.8 µM (active) in assay [8]; 4.18 µM (active) in assay [9]; 13.2 µM (active) in assay [14]. In addition, the values for the Potency in assay [15], in assay [16] and in [10] were 5.26 µM (active), 4.18 µM (active) and 0.662 µM (active), respectively.

Take `CC(C)c1ccccc1Cc1cc(C(=O)Nc2ccc(S(=O)(=O)c3ccccc3C(C)(C)C)cc2)c(O)c(O)c1O`: the Potency in assay [1] is 7.43 µM (active); in assay [11], 14.8 µM (active); in [4] it was 7.43 µM (active); in [5] it was 4.18 µM (active); in assay [7] it was 14.8 µM (active); in assay [8] it was 6.62 µM (active). Also, the Potency is 3.72 µM (active) in assay [9], 3.72 µM (active) in assay [14] and 9.35 µM (active) in assay [16]. Also, the Potency entry in assay [20], in assay [17], in assay [3], in assay [18], in assay [6] and in [15] was “inactive” in each case.

On to `CN(C)CC(C)(C)CNc1nn2c(-c3ccccc3)nnc2cc1C1CCC1`, for which the Potency in [1] was 13.2 µM (active); in [3], 14.8 µM (active); in [6], 2.09 µM (active); in [12] it was 2.96 µM (active); in assay [9] it was 16.6 µM (active). Also, in assay [17], the Potency entry was “inactive”.

On to `O=C(O)c1ccc2cc(-c3ccc(O)c(C45CC6CC(CC(C6)C4)C5)c3)ccc2c1`, for which the Potency was 5.9 µM (active) in assay [1]; 1.32 µM (active) in assay [20]; 5.9 µM (active) in [11]; 5.26 µM (active) in assay [3]; 3.72 µM (active) in assay [5]; 0.332 µM (active) in assay [6]. Moreover, the Potency was 0.264 µM (active) in assay [12]; 0.418 µM (active) in assay [8]; 1.48 µM (active) in [9]; 0.187 µM (active) in [13]; 4.69 µM (active) in assay [14]; 0.526 µM (active) in assay [15].

Consider `CC(C)=CCCC(C)=CCCC(C)=CCSc1ccccc1C(=O)O`, for which the Potency in [1] was 2.35 µM (active); in [20], 4.18 µM (active); in [11], 1.18 µM (active); in [18], 0.187 µM (active); in [19], 0.235 µM (active); in assay [4] it was 1.18 µM (active). Moreover, the Potency in [12] is 18.7 µM (active); in [7], 1.18 µM (active); in assay [9], 2.35 µM (active); in [14], 1.66 µM (active); in assay [16] it was 5.26 µM (active); in assay [10], 5.9 µM (active).

With `COc1cc2c(Oc3ccc4[nH]c(C)cc4c3F)ncnc2cc1OCCCN1CCCC1`, the Potency was 3.32 µM (active) in assay [1]; 23.5 µM (active) in [11]; 2.96 µM (active) in assay [3]; 2.35 µM (active) in assay [18]; 4.69 µM (active) in assay [4]; 9.35 µM (active) in assay [5]. The Potency was 9.35 µM (active) in [12]; 20.9 µM (active) in [7]; 8.33 µM (active) in assay [8]; 5.9 µM (active) in [9]; 29.6 µM (active) in assay [14]; 2.96 µM (active) in [16].

As for `CN(C)c1nc(Cc2ccc(NC(=O)c3ccc4ccccc4c3)cc2)nc(Cl)c1CC(=O)O`, the Potency result in assay [1], in assay [11], in [3], in assay [4], in [5] and in [12] was “inactive” each time. For the same compound, the Potency entry in [8], in assay [9], in assay [14] and in assay [16] was “inactive” in each case. The Potency in [15] is 16.6 µM (active).

For the compound `COc1c(OCCCN2CCOCC2)ccc2c3n(c(=NC(=O)c4cnc(N)nc4)nc12)CCN3`, the Potency in [1] was 0.182 µM (active); in [20], 0.512 µM (active); in assay [11], 0.0288 µM (active); in [17], 0.0144 µM (active); in assay [3], 0.102 µM (active); in [18], 0.0129 µM (active). Further, the Potency in assay [19] is 0.0081 µM (active); in assay [4], 0.575 µM (active); in assay [6], 0.0072 µM (active); in assay [12], 6.45 µM (active); in assay [7], 3.23 µM (active); in assay [9], 0.0575 µM (active). Also, the Potency in [13] was 0.0457 µM (active); in assay [14] it was 5.75 µM (active); in [15], 0.0724 µM (active); in assay [16], 0.0512 µM (active).

The values are drawn from PubChem BioAssay (NCATS).
